Test results as given in PubChem BioAssay (NCATS).
Values joined by “and” are separate entries in the source; they are usually repeats but may differ in a detail not shown here. Identical values can stand only once. Values without a mark were called inactive. Active and inactive are the calls of the source.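 How the source made its calls: active means compounds whose dose series gives a full or clear partial fitted curve of increased nuclear translocation; inconclusive means weak partial curve or effect only at the top dose; inactive means no dose-dependent translocation response.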
Potency means the concentration at half of the fitted maximal effect.

What follows are molecules tested against Glucocorticoid receptor (Homo sapiens) (UniProt P04150) (assay: GR-GFP Redistribution (AID 450)). Conditions: U2OS GR-GFP nuclear translocation, laser cytometry, 2 h.
Sequence of Glucocorticoid receptor (Homo sapiens) (P04150 whole entry, looked up): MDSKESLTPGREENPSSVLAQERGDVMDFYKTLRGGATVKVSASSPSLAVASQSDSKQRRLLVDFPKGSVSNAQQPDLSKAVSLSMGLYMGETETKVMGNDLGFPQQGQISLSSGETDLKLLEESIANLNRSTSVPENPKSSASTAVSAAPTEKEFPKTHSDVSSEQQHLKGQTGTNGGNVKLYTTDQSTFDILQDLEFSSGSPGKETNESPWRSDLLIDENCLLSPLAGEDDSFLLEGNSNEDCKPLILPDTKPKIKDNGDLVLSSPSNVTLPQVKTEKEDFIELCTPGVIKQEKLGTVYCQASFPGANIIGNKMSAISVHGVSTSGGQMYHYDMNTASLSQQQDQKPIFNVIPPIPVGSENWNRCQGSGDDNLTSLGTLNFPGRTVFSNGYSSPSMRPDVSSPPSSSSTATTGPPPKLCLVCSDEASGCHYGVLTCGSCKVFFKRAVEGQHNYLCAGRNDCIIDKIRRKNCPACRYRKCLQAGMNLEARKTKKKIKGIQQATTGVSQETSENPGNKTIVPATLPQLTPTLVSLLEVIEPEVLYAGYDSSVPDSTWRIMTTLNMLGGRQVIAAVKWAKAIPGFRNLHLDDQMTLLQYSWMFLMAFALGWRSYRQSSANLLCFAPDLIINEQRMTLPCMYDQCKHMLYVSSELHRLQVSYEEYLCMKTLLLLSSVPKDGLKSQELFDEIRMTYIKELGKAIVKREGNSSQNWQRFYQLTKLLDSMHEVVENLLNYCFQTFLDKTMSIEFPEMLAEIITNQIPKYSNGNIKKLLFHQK
Excerpt: NIH Molecular Libraries Screening Centers Network [MLSCN]
NIH Chemical Genomics Center [NCGC]
The glucocorticoid receptor (GR) Redistribution assay (BioImage) enables the visualization of GR cytoplasmic to nuclear translocation by the use of a GR-GFP fusion. GR is normally cytosolic, however ligands such as dexamethasone, cause nuclear translocation where the protein binds to response elements and interacts with various co-factors to modulate transcription. Because both functional agonists and antagonists can induce nuclear translocation, this assay can detect ligands regardless of their effects on gene expression. GR-GFP expressing U20S cells were used here. Dexamethasone was the positive control for translocation and data normalization. Detection of nuclear translocation was performed in 1536-well plates using the Acumen laser scanning plate cytometer (TTP LabTech). Validation of this assay and a detailed protocol have been described.
NCGC Assay Protocol Summary:
GR-GFP U2OS cells were maintained in DMEM with Glutamax and high glucose, 1% v/v penicillin-streptomycin, and 0.5 mg/mL Geneticin. For cell culture, 10% […] fetal bovine serum (FBS) was used (Invitrogen #26140-079). For cell plating 10% dextran, charcoal-stripped FBS (Hyclone SH30068.03) was used. U2OS cells were trypsin treated, suspended in medium, and passed through a 40 um basket filter. The cells were seeded at 600 cells/5 uL/well into clear-bottom black sided 1536-well plates and incubated for approximately 20 hrs, 37degC, 5%, CO2 in a tissue culture incubator. Twenty-three nL of compound was delivered by pin tool and the plates were incubated as above for 2 hrs. The compounds were tested as a 7-point titration ranging from 46 uM to 0.6 nM. The cells were fixed using the Kalypsys Washer/Dispenser station. The fixing protocol involved aspiration of the cell media, addition of 6 uL/well of PBS, aspiration of PBS, addition of 5uL/well of 100% methanol, aspiration of methanol, and addition of 3 uL/well PBS with 1.5 uM propidium iodide (PI). The plates were read by the Acumen Explorer using a 1 x 8 um scan of the whole well area. PI fluorescence triggered the collection of PI and GFP signals. A nuclei population was defined by a 10 to 100 um width and depth filter that eliminated small and large fluorescent particles. Two subpopulations of nuclei were then defined by peak intensity of GFP fluorescence to obtain translocated and untranslocated objects. The number of translocated objects was used for data normalization.
Keywords: NIH Roadmap, MLSCN, MLI, MLSMR, sOGT, qHTS, NCGC
In the case of `C[C@@](N)(C(=O)O)c1cccc(CC(=O)O)c1`, the Potency is reported as > 46 µM. `COCCOC(=O)C1=C(C)NC(C)=C(C(=O)OC(C)C)[C@H]1c1cccc([N+](=O)[O-])c1` was tested, and the Potency was > 20.6 µM. With `O=C(O)[C@@H]1[C@@H]2C[C@H]3c4[nH]c5ccccc5c4CCN3C[C@@H]2CC[C@@H]1O` the Potency was > 20.6 µM and > 46 µM. With `COc1cc2c(cc1OC)-c1cc3ccc(OC)c(OC)c3c[n+]1CC2` the Potency was > 20.6 µM. With `O=C(NC[C@@H](O)CO)c1c(I)c(C(=O)NC[C@@H](O)CO)c(I)c(N(CCO)C(=O)CO)c1I` the Potency was > 20.6 µM. For `COc1cc(C2Oc3cc(C4Oc5cc(O)cc(O)c5C(=O)C4O)ccc3OC2CO)ccc1O` (stereo not given), the Potency was > 20.6 µM. With `Cc1c(C)c2c(c(C)c1O)CC[C@@](C)(C(=O)O)O2` the Potency was > 20.6 µM. With `C#C[C@@]1(OC(C)=O)CC[C@@H]2[C@@H]3CCC4=C[C@@H](OC(C)=O)CC[C@H]4[C@H]3CC[C@]21C` the Potency was > 20.6 µM. For `Nc1c(O)cccc1C(=O)C[C@@H](N)C(=O)O`, the Potency was > 20.6 µM. In the case of `C/C(=C(/CCO)SSC[C@@H]1CCCO1)N(C=O)Cc1cnc(C)nc1N`, the Potency is reported as > 20.6 µM. In the case of `CCN[C@@H]1CN(CCCOC)S(=O)(=O)c2sc(S(N)(=O)=O)cc21`, the Potency is reported as > 20.6 µM. With `COc1ccc2c(c1)N(C[C@@H](C)CN(C)C)c1ccccc1S2` the Potency was > 20.6 µM. `CC[C@H](C(=O)[C@H](C)[C@H](O)[C@H](C)CCc1ccc(C)c(O)c1C(=O)O)[C@H]1O[C@](CC)([C@@H]2CC[C@@](O)(CC)[C@H](C)O2)C[C@H]1C` was tested, and the Potency was > 20.6 µM. `FC(F)(F)c1ccccc1-c1ccc2ncnc(NC3CCNCC3)c2c1` was tested, and the Potency was > 46 µM. With `O=C(/C=C\c1ccc(O)c(O)c1)O[C@@H]1C[C@](O)(C(=O)O)C[C@@H](O)[C@@H]1O` the Potency was > 20.6 µM. With `O=C1OCCN1/N=C\c1ccc([N+](=O)[O-])o1` the Potency was > 20.6 µM. `CC(C)(C)NC[C@@H](O)COc1ccccc1C1CCCC1` was tested, and the Potency was 4.85 µM (active). For `CCOC(=O)Oc1c(OC)cc(C(=O)O[C@H]2C[C@H]3CN4CCc5c([nH]c6cc(OC)ccc56)[C@@H]4C[C@H]3[C@@H](C(=O)OC)[C@@H]2OC)cc1OC`, the Potency was > 20.6 µM. For `CC[N+]1(C)[C@@H]2CC[C@H]1CC(OC(=O)[C@H]1CC[C@@](C(=O)OC3C[C@H]4CC[C@@H](C3)[N+]4(C)CC)(c3ccccc3)c3ccccc31)C2` (stereo not given in full), the Potency was > 20.6 µM. In the case of `CCC(=O)[C@@]1(C)[C@H](C)C[C@@H]2[C@@H]3CCC4=CC(=O)C=C[C@@]4(C)[C@H]3[C@H](O)C[C@]21C`, the Potency is reported as 0.000592 µM (active). In the case of `C[N+](C)(CCCOc1ccccc1)c1ccccc1`, the Potency is reported as > 20.6 µM. In the case of `C[C@H](CCC(=O)NCC(=O)O)[C@H]1CC[C@H]2[C@H]3[C@@H](C[C@@H](O)[C@]12C)[C@]1(C)CC[C@H](O)C[C@@H]1C[C@@H]3O`, the Potency is reported as > 20.6 µM. For `C[C@@H]1CCc2cc(F)cc3c(=O)c(C(=O)O)cn1c23`, the Potency was > 20.6 µM. For `COc1ccc(-c2cc(=O)c3c(O)cc(O)cc3o2)cc1`, the Potency was > 20.6 µM. With `COc1ccc([C@@H]2CC(=O)c3c(O)cc(O[C@H]4O[C@@H](CO[C@H]5O[C@@H](C)[C@@H](O)[C@@H](O)[C@@H]5O)[C@@H](O)[C@@H](O)[C@@H]4O)cc3O2)cc1O` the Potency was > 20.6 µM. In the case of `CC(C)(C)NC[C@H](O)COc1cccc2c1C[C@@H](O)[C@@H](O)C2`, the Potency is reported as > 20.6 µM. With `C[N+]1(C)C[C@@H](O)C[C@@H]1C(=O)[O-]` the Potency was > 20.6 µM. In the case of `N[C@H](Cc1cc(I)c(Oc2ccc(O)c(I)c2)c(I)c1)C(=O)O`, the Potency is reported as > 20.6 µM. With `OCCN1CCN(CCC=C2c3ccccc3Sc3ccc(Cl)cc32)CC1` the Potency was > 20.6 µM. For `Cc1ccccc1OC[C@H](O)CO`, the Potency was > 20.6 µM. For `C[C@@H]1O[C@H](O[C@@H]2[C@@H](Oc3cc(O)c4c(c3)O[C@H](c3ccc(O)cc3)CC4=O)O[C@@H](CO)[C@@H](O)[C@H]2O)[C@@H](O)[C@H](O)[C@@H]1O`, the Potency was > 20.6 µM. For `O=C(O)[C@@H]1CCCN1`, the Potency was > 46 µM. With `CCCCC[C@H](O)/C=C\[C@H]1[C@H](C/C=C\CCCC(=O)O)[C@@H](O)C[C@H]1O` (tested in a mixture with another compound) the Potency was > 20.6 µM. In the case of `Cc1onc(-c2c(F)cccc2Cl)c1C(=O)N[C@H]1C(=O)N2[C@H]1SC(C)(C)[C@H]2C(=O)O`, the Potency is reported as > 20.6 µM. For `O=C(O)[C@@H](O)[C@@H](O)[C@@H](O[C@H]1O[C@@H](CO)[C@@H](O)[C@@H](O)[C@@H]1O)[C@@H](O)CO`, the Potency was > 20.6 µM. For `CC1(C)O[C@@H]2C[C@H]3[C@H]4C[C@H](F)C5=CC(=O)CC[C@]5(C)[C@@H]4[C@H](O)C[C@]3(C)[C@]2(C(=O)CO)O1`, the Potency was 0.00126 µM (active). With `Cc1ncc([N+](=O)[O-])n1C[C@H](O)CCl` the Potency was > 20.6 µM. In the case of `NC(=O)N[C@H]1NC(=O)NC1=O`, the Potency is reported as > 20.6 µM. `COc1ccc2nccc(C(=O)O)c2c1` was tested, and the Potency was > 20.6 µM. In the case of `CO[C@H]1[C@H](O[C@H]2O[C@@H](C)[C@@H](O[C@@H]3C[C@](C)(O)[C@H](O)[C@H](C)O3)[C@@H](N(C)C)[C@@H]2O)[C@@H](CC=O)C[C@@H](C)[C@@H](O[C@H]2CC[C@H](N(C)C)[C@H](C)O2)/C=C\C=C/C[C@@H](C)OC(=O)C[C@H]1O`, the Potency is reported as > 20.6 µM.
